A selection: hits, their analogues and other compounds. The true share with any hit is near 21%.
NS1 inh: inhibitors of influenza NS1 protein function; Potency, µM (titrated, usually from 46.1 µM); 270,000 tested, 0.4% active; further: actives are rising curves; nearly all actives have a fitted effect of over 50% in size
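OD600 was taken as the measure of yeast growth restored by compound in an NS1-expressing S. cerevisiae strain. Cells had been washed out of glucose medium and diluted 1:100 into galactose -URA medium, pH 6.0.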
CHX counter: counter-screen for Shiga toxin inhibitors: cycloheximide protein synthesis inhibition; cell reporter, cycloheximide protein synthesis inhibition counterscreen; max response, %; 300,000 tested, 12% active; in the data active means max response mostly above about 13%, no sharp cut-off; inactive means mostly below about 14%; further: read at 38.3 µM for the half of the compounds with a filed dose
Pf growth 96h: inhibits malaria parasite growth, 96 h. P. falciparum luciferase reporter growth, 96 h. Potency, µM (highest dose often 28.7 µM), usual class: inhibitors. 320,000 tested, 6.9% active; active means well fitted inhibition curve with a large enough effect; inconclusive means small, poorly fitted or top-dose-only effect, or another doubt; inactive means no such curve, though single readings can be large or run the other way
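Readout is luminescence from an integrated firefly luciferase in P. falciparum. Red cells, 2% hematocrit and 0.05% parasitemia final, were cultured with compound through two parasite generations (96 hours) at 37 C, 5% CO2.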
Pf growth 48h: inhibits P. falciparum growth in the first generation, 48 h. 310,000 tested, 5.9% active. P. falciparum luciferase growth in erythrocytes, 48 h. Potency, µM (doses to about 28.7 µM), hits mostly inhibitors; active means well fitted inhibition curve with a large enough effect; inconclusive means small, poorly fitted or top-dose-only effect, or another doubt; inactive means no such curve, though single readings can be large or run the other way
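Growth was read as firefly luciferase luminescence after a 48 h, 37 C, 5% CO2 exposure of compounds to reporter-bearing P. falciparum cultures (0.1% parasitemia, 2% hematocrit final) in Albumax-supplemented RPMI 1640.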
SARS PLP yeast: SARS-CoV PLP inhibition in yeast | 330,000 tested, 0.19% active | S. cerevisiae expressing SARS-CoV PLpro, growth rescue | Potency, µM (top dose mostly 32.9 µM), hits mostly activators; further: nearly all actives have a fitted effect of over 55% in size
Shiga toxin inh: inhibitors of Shiga toxin in Vero cells | Vero cells, Shiga toxin protein synthesis inhibition reporter | inhibition, % at 38.7 µM | 290,000 tested, 9.2% active | AID 2315; in the data active means inhibition mostly above about 28%, no sharp cut-off; inactive means mostly below about 43%
Of the large screens only hits and unclear results are named; the others gave an inactive call. Unless noted, the call rests on the fitted dose curve.

CC(=O)NCc1ccc(C(=O)CN2C(=O)NC3(CCCCC3C)C2=O)s1 (stereo unspecified)	Pf growth 48h inconclusive (no result: NS1 inh, CHX counter, Shiga toxin inh)
CC(C)c1ccc(NC(=S)NC2CCN(Cc3ccccc3)CC2)cc1	Pf growth 96h inconclusive, Pf growth 48h 10µM
O=C(NNc1nc2ccccc2s1)c1ccc(F)cc1	CHX counter 43.6, Pf growth 96h inconclusive, Pf growth 48h 13.1µM, Shiga toxin inh 88.9
CCOC(=O)Cn1nc(C)c(NC(=O)COc2ccc(C)c(C)c2)c1C	none
CSc1ccccc1NC(=O)c1ccc(Br)o1	CHX counter 36, Shiga toxin inh 45 (no result: Pf growth 48h)
O=C(NCc1ccco1)C1CC(c2ccc(Cl)cc2)=NO1 (stereo unspecified)	CHX counter 27
Cc1cccc(-c2noc(-c3ccccc3C(=O)NCC3CCCO3)n2)c1 (stereo unspecified)	CHX counter 63, Shiga toxin inh 143
C=CC(=O)NCc1ccc(-c2csnn2)cc1	none
CN(C)S(=O)(=O)c1cccc(N=C2NN=C(c3ccccc3)CS2)c1	Pf growth 96h 2.3µM, Pf growth 48h 13µM
COC(=O)c1sc2cnccc2c1N	none (no result: Pf growth 96h, Pf growth 48h)
N#CN(Cc1ccccc1)Cc1ccccc1	none
C=CCc1cccc(CNc2c(C)n(C)n(-c3ccccc3)c2=O)c1O	Pf growth 48h 10.4µM
C=CCOc1ccc(/C=N/NC(=O)C(=O)N2CCCCCC2)cc1OC	none
Cc1nc(SCC(N)=O)[nH]c(=O)c1Cc1ccc(OC(C)C)cc1	Pf growth 96h 1.7µM, Pf growth 48h inconclusive
CCn1c2c(c(=N)c3ccccc31)CCC2	Pf growth 96h inconclusive, Pf growth 48h inconclusive
Cc1nn(-c2ccccc2)c2nc(-c3ccccc3)cc(C(=O)N3CCOCC3)c12	Pf growth 96h 2.1µM (no result: NS1 inh)
CN(C)c1ccc(C(=S)N2CCN(c3ccccc3)CC2)cc1	CHX counter 25.0
CCC(C)(C)NC(=O)C(c1cccnc1)N(C(=O)c1csnn1)c1ccc(C)cc1 (stereo unspecified)	Pf growth 48h inconclusive
COc1ccc(C(=O)Nc2cc(C)on2)cc1	CHX counter 27
C=C(C)CNC(=S)NNC(=O)CCn1c2cc(Cl)ccc2c2ccc(Cl)cc21	NS1 inh inconclusive, Pf growth 48h 7.4µM
CCN(CC)CCN(C(=O)C1=COCCO1)c1nc2ccc(C)cc2s1	CHX counter 18, Shiga toxin inh 35
C/C(=N\Nc1ncc(Cl)cc1Cl)c1ccc(N2CCOCC2)cc1	CHX counter 38.3, Shiga toxin inh 85.0 (no result: NS1 inh)
Cc1ccc(C(=O)N/N=C\c2ccc(OC(=O)c3cccc(F)c3)cc2)cn1	Pf growth 96h inconclusive
COc1ccc(C(=O)Nc2ccnn2C2CCN(Cc3cn(C)nc3C)CC2)cc1	none
CCOC(=O)c1c(NC(=O)CN2CCCCC2)sc2c1CCN(C(=O)OCC)C2	Pf growth 96h 5.2µM, Pf growth 48h 10µM
Nc1ncnc(Nc2ccccc2C(F)(F)F)n1	none (no result: Pf growth 96h)
NNC(=O)CCn1nnc2ccccc21	none
O=C(Cc1ccc([N+](=O)[O-])cc1)Nc1cccc(C(F)(F)F)c1	Pf growth 96h inconclusive
Cc1ccc(S(=O)(=O)NC(Cc2ccccc2)C(=O)O)cc1C (stereo unspecified)	none
O=C(CSc1nccc(=O)[nH]1)NC1CCCCCC1	none (no result: NS1 inh, CHX counter, Pf growth 96h, Pf growth 48h, Shiga toxin inh)
Nc1cc(Cl)ccc1Oc1ccc2ccccc2c1	CHX counter 34, Shiga toxin inh 41 (no result: Pf growth 48h)
COc1cc(/C=C/C(=O)C2C(=O)C=C(C)OC2=O)cc(OC)c1O (stereo unspecified)	Pf growth 48h inconclusive
Cc1cc2n(n1)C(c1c[nH]c3ccccc13)Nc1ccccc1-2 (stereo unspecified)	CHX counter 29, Shiga toxin inh 41
O=C(CN1CCN(C(=O)C2CCCO2)CC1)Nc1ccc(F)cc1 (stereo unspecified)	none
Cc1ccc(C(=O)Nc2nnc(CC(=O)N/N=C/c3ccncc3)s2)cc1	CHX counter 29.6, Pf growth 96h inconclusive, Shiga toxin inh 57.0 (no result: NS1 inh)
CCOC(=O)C/C(C)=N\Nc1nc(-c2ccccc2)cs1	none (no result: NS1 inh)
COc1ccc(C2Oc3ccccc3C3=C2C(c2cccs2)n2ncnc2N3)cc1 (stereo unspecified)	NS1 inh inconclusive, Pf growth 48h 8.3µM (no result: Pf growth 96h)
CC(C)C[C@H](NC(=O)c1nc[nH]c1C(=O)N[C@@H](CC(C)C)C(=O)OC(C)(C)C)C(=O)OCc1ccccc1	Pf growth 96h inconclusive, Pf growth 48h inconclusive
O=C(c1cnn2ccccc12)N1CCN(C2CCCCC2)CC1	none (no result: Pf growth 48h)
CCOc1ccc(NC(=O)CN(C)C(=O)CCCOc2ccc(Br)cc2)cc1OCC	Pf growth 96h inconclusive (no result: NS1 inh, CHX counter, Shiga toxin inh)
c1ccc(-c2ncc3ccccn23)cc1	CHX counter 15.4, Pf growth 96h inconclusive, Pf growth 48h inconclusive
COc1ccc(C2=Nn3c(nnc3-c3ccccc3OC)SC2)cc1	none (no result: NS1 inh, Pf growth 96h, Pf growth 48h, SARS PLP yeast)
O=C(Nc1ccc2oc(-c3ccccc3F)nc2c1)c1ccc2c(c1)OCCO2	CHX counter 27.8, Shiga toxin inh 71.9
O=C(NNc1ccccc1)C(=O)N1CCCCC1	none
COc1ccc(N2CC(C(=O)Nc3c(C(N)=O)oc4ccccc34)CC2=O)cc1 (stereo unspecified)	Pf growth 48h inconclusive (no result: NS1 inh, CHX counter, Shiga toxin inh)
COc1c(C)cccc1C(=O)NC(=S)Nc1ccccc1N1CCCC1	CHX counter 30, Pf growth 96h inconclusive, Pf growth 48h inconclusive
O=S(=O)(CCc1nc2ccccc2o1)c1ccc(Cl)c(Cl)c1	none
CCC(C)NC(=O)N1c2ccccc2Sc2ccccc21 (stereo unspecified)	Pf growth 96h inconclusive, Pf growth 48h inconclusive
CCOC(=O)C1CCN(CC(C)(C)NS(=O)(=O)c2ccccc2)CC1	none
CCOC(=O)C1CCCN(C2=NC(=O)/C(=C/c3ccc(O)c(OCC)c3)S2)C1 (stereo unspecified)	Pf growth 48h inconclusive
CCOc1cc(/C=N/NC(=O)c2ccccn2)ccc1OC(=O)c1cccs1	CHX counter 28, Pf growth 96h 9.3µM, SARS PLP yeast inconclusive, Shiga toxin inh 43
COc1ccc(NS(=O)(=O)c2cccc(C(=O)NCc3ccco3)c2)cc1	none (no result: NS1 inh, CHX counter, Shiga toxin inh)
O=C(Nc1nc(-c2ccccn2)cs1)c1cc(S(=O)(=O)N2CCOCC2)ccc1F	Pf growth 96h 10.4µM, Pf growth 48h 10.4µM (no result: NS1 inh, CHX counter, Shiga toxin inh)
Oc1ccc(-c2csc(Nc3cccc4ccccc34)n2)cc1O	Pf growth 48h inconclusive
Fc1cc(Br)ccc1NC(=S)Nc1ccccc1	CHX counter 50, Pf growth 96h inconclusive, Shiga toxin inh 65
CCOC(=O)N1CCC2(CC1)C(C(=O)C13CC4CC(CC(C4)C1)C3)C2(C#N)C#N (stereo unspecified)	NS1 inh inconclusive, Pf growth 48h inconclusive (no result: Pf growth 96h)
Cc1cc(NC(=O)COc2ccccc2)ccc1Cl	CHX counter 50, Pf growth 96h inconclusive, Shiga toxin inh 107
